The source of these data is PubChem BioAssay (NCATS).

Results filed as inconclusive are left out. The source made the active and inactive calls. Calls follow the shape of the dose curve; as a rule, active = well fitted inhibition curve with a large enough effect; inconclusive = small, poorly fitted or top-dose-only effect; inactive = flat fitted curve, though single readings scatter.
% is scaled to controls: 0 for no effect and ±100 for the full control effect.

System in one experiment: not listed separately
Nature of the experiment: Drug repurposing screens with cells derived from glioblastoma tumor samples (AID 1345199). Also: nearly all actives have a fitted effect of over 40% in size. The note with it: GBM patient neurospheres viability, ATP luminescence, 48 h; at 45.9 µM (top of the series); tumour line B. An outline of the steps:
(§1)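 Primary testing used CD133+ neurospheres from four GBM patients, seven concentrations, 48 h exposure and ATP-based viability; confirmation added three slower-growing patient lines.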
Turning to `COc1ccc2nc(S(=O)Cc3ncc(C)c(OC)c3C)[nH]c2c1` (centres undefined), the activity, negative = cell killing is -19.3% (inactive).

Regarding `NC(=O)c1cnccn1`, the activity, negative = cell killing was -8.76% (inactive).

`Cc1ccc(N(CC2=NCCN2)c2cccc(O)c2)cc1`: the activity, negative = cell killing was -13.6% (inactive).

Regarding `Cc1cn[nH]c1`, the activity, negative = cell killing is 0.573% (inactive).

As for `CCCc1nn(C)c2c(=O)[nH]c(-c3cc(S(=O)(=O)N4CCN(C)CC4)ccc3OCC)nc12`, the activity, negative = cell killing is -8.65% (inactive).

The experiment is the same for the next values; noted with them: GBM patient neurospheres viability, ATP luminescence, 48 h; at 45.9 µM (top of the series); tumour line D.
With `NC(=O)c1cnccn1`, the activity, negative = cell killing is -23.3% (inactive).

With `Cc1cn[nH]c1`, the activity, negative = cell killing is -5.07% (inactive).

`CCCc1nn(C)c2c(=O)[nH]c(-c3cc(S(=O)(=O)N4CCN(C)CC4)ccc3OCC)nc12`: the activity, negative = cell killing was -23.3% (inactive).

The same experiment, now with this note: GBM patient neurospheres viability, ATP luminescence, 48 h; at 46.1 µM (top of the series); tumour line C.
`NC(=O)c1cnccn1`: the activity, negative = cell killing was -17% (inactive).

As for `Cc1ccc(N(CC2=NCCN2)c2cccc(O)c2)cc1`, the activity, negative = cell killing is -7.27% (inactive).

`Cc1cn[nH]c1`: the activity, negative = cell killing was -3.17% (inactive).

Turning to `CCCc1nn(C)c2c(=O)[nH]c(-c3cc(S(=O)(=O)N4CCN(C)CC4)ccc3OCC)nc12`, the activity, negative = cell killing was 12.9% (inactive).

For another experiment, the system named is astro (control astrocytes). The description is as above. As to conditions: viability, ATP luminescence, 48 h; series mostly up to 45.9 µM. A digest of the protocol:
as §1
In the case of `COc1ccc2nc(S(=O)Cc3ncc(C)c(OC)c3C)[nH]c2c1` (centres undefined), the Potency result is “inactive”.

In the case of `OC(CN1CCC(Cc2ccc(F)cc2)CC1)c1ccc(Cl)cc1` (centres undefined), the Potency entry was “inactive”.

For the compound `NC(=O)c1cnccn1`, the Potency entry is “inactive”.

Regarding `Cc1ccc(N(CC2=NCCN2)c2cccc(O)c2)cc1`, the Potency entry was “inactive”.

In the case of `Cc1cn[nH]c1`, the Potency result is “inactive”.

Turning to `CCCc1nn(C)c2c(=O)[nH]c(-c3cc(S(=O)(=O)N4CCN(C)CC4)ccc3OCC)nc12`, the Potency result was “inactive”.

For the compound `NNCCc1ccccc1`, the Potency entry was “inactive”.
